Most compounds without a hit are left out; they make up all but 2.8% or so of the library.
SMARCA2 act = increases SMARCA2 function in MMTV reporter cells. activation, % at 9.1 µM. MG213 cells, MMTV-luciferase reporter, dexamethasone, overnight. hit rate 1% among 370,000; in the data active means activation above about 7.8%;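 further: 0% = vehicle wells and 100% = reference activator wells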
MsrA inh = inhibits bovine methionine sulfoxide reductase A | purified bovine MsrA, absorbance read-out | inhibition, % at 15.5 µM | hit rate 0.75% among 360,000; in the data active means inhibition above about 4.5%;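 further: 0% = vehicle wells with enzyme and 100% = reference inhibitor wells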
bovine MsrA act = bovine methionine sulfoxide reductase A activation. AID 602163. activation, % at 10.6 µM. hit rate 0.3% among 360,000. purified bovine MsrA, absorbance read-out; in the data active means activation above about 7.5%;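 further: 0% = vehicle and 100% = reference activator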
proKLK7 act = activators of human kallikrein-7 zymogen | P49862 | purified proKLK7, EDANS-DABCYL substrate fluorescence; 100% is mature enzyme control, 0% vehicle | activation, % at 7 µM | hit rate 0.9% among 370,000 | AID 652039;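 active means activation above the mean of all tested compounds plus 3 SD, computed per campaign excluding outliers beyond control limits, cut at about 13% in these data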
Target sequence (P49862 whole entry, looked up): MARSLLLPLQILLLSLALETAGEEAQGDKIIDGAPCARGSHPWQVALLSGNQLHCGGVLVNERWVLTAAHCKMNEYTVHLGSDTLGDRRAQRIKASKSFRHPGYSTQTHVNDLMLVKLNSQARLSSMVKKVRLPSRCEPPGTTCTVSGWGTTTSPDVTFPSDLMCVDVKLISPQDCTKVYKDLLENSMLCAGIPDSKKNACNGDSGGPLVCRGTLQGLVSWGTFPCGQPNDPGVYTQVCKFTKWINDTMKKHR
SMARCA2 conf = SMARCA2 activation, confirmation screen. MG213 cells, MMTV-luciferase with dexamethasone, luminescence, overnight; MG213 cells expressing E1A, Rb sequestered; DMSO wells 0%, reference activator 100%. AID 652260. activation, % at 9.1 µM. shares compounds with SMARCA2 act. hit rate 30% among 3,500;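 active means activation above its plate's cutoff, the mean activation of tested wells plus 3 SD, cut at about 7.9% in these data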
GAL4-VP16 Luc = GAL4-VP16 reporter activation counter-screen; hit rate 41% among 3,500; HEK293 GAL4-VP16 pG5luc reporter, luciferase luminescence; scaled: DMSO wells 0%, SAHA wells 100%; shares compounds with SMARCA2 act; activation, % at 9.1 µM;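 active means activation above the solvent-only control well mean plus 3 SD, averaged across control plates, cut at about 5.2% in these data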
Starred values were filed as active, the others as inactive; nt = no result shown; ! = repeats disagree.

SMILES | SMARCA2 act | MsrA inh | bovine MsrA act | proKLK7 act | SMARCA2 conf | GAL4-VP16 Luc
Cc1sc2nc(SCC(=O)Nc3ccc(Cl)c(C(=O)O)c3)[nH]c(=O)c2c1C | 8.8* | -0.2 | -1.4 | 0.5 | 9.2* | 8.9*
C/C(=N\NC(=O)c1cccs1)c1ccncc1 | 9.5* | 0.9 | -2.6 | -1.3 | 3.6 | 0.7
O=S(=O)(Nc1cccc(-c2cn3cccnc3n2)c1)c1ccc(-c2ccccc2)cc1 | -1.7 | 1.8 | -8.5 | -11.8 | nt | nt
COC(=O)c1sc(-c2ccc(Cl)cc2)cc1NC(=O)/C=C/C(=O)O | 9.1* | 1.0 | -3.4 | -0.4 | -0.3 | -0.6
COC(=O)/C=C1\S/C(=N/N=C/c2ccccc2)NC1=O | -0.5 | 0.7 | -3.5 | -0.3 | nt | nt
COc1ccc(CNC(=O)C(C)Sc2nc3ccccc3c(=O)n2CCCN2CCOCC2)cc1 (stereo not given) | 11.0* | 0.4 | -2.1 | -0.7 | -2.0 | -0.6
COCCCNC(=O)C[C@H]1C[C@@]2(C(=O)OC)C(=C[C@H](COCc3ccccc3)O[C@@H]2C)N(CCC2=CCCCC2)C1=O | 7.6 | 0.3 | nt | 0.2 | nt | nt
CSc1ccccc1C(=O)Nc1cc(C)cc(C)c1 | 9.3* | -0.5 | -12.9 | 1.2 | 4.6 | 0.6
Cc1cc(N2C(=O)C(=O)/C(=C(/O)c3ccccc3)C2c2cccs2)no1 (stereo not given) | -1.6 | 1.3 | -4.5 | 0.1 | nt | nt
COc1cc(/C=C2\SC(=S)N(Nc3ccccc3)C2=O)ccc1O | 8.2* | 0.4 | 1.4 | 0.5 | 7.2 | 10.7*
CN(Cc1ccccc1)C(=O)c1cc(-c2ccc(Br)cc2)on1 | 8.1* | 0.5 | -3.8 | -0.6 | 2.5 | 5.3*
COc1ccc(Nc2ccnc3ccccc23)cc1 | -0.5 | 1.0 | -13.9 | 0.1 | nt | nt
O=C(O)c1ccccc1C(=O)Nc1ccc(-c2csc(-c3ccccc3)n2)cc1 | 9.5* | 0.8 | -3.7 | 0.2 | 5.1 | 9.5*
C=CCNc1ccc(C(=O)O)cc1 | 9.7* | 0.2 | -4.5 | 0.4 | 3.4 | -1.3
Cc1nc(CS(=O)(=O)c2ccccc2)cc(Sc2ccccc2Cl)n1 | 8.2* | -0.2 | -10.5 | -0.2 | 7.1 | 6.9*
O=c1c2ccccc2nnn1CCc1ccccc1 | 10.1* | -1.4 | 4.8 | -1.1 | 10.6* | 10.3*
O=C(NCN1C(=O)C2C3C=CC(C3)C2C1=O)Nc1ccccn1 (stereo not given) | -0.8 | -0.7 | 0.8 | -0.6 | nt | nt
COc1cccc(-c2cnc3c(NC=O)cc(-c4ccccc4)cn23)c1 | 4.3 | 0.6 | -2.4 | -1.0 | nt | nt
N#CCCN(Cc1ccccc1)C(C(=O)NC1CCCCC1)c1ccnc2ccccc12 (stereo not given) | -2.4 | -1.1 | -2.5 | 0.6 | nt | nt
O=C(COC(=O)Cn1nnc2ccccc21)NC1CCCC1 | 9.9* | -0.5 | -0.1 | 0.3 | 0.6 | 0.9
O=C(Cc1ccccc1)Nc1nnc(-c2cccnc2)s1 | -1.4 | nt | nt | -0.5 | nt | nt
O=C(O)c1cccc(Nc2c([N+](=O)[O-])c(=O)oc3ccccc23)c1 | 8.9* | 1.5 | -9.4 | 0.2 | -2.7 | 0.6
Nc1ccn([C@@H]2O[C@H](CNCc3cc(Br)ccc3OCc3ccccc3)[C@@H](O)[C@H]2O)c(=O)n1 | -0.1 | 0.5 | -2.7 | -0.5 | nt | nt
Cn1sc2ccccc2c1=O | 12.8* | 1.1 | 7.8* | 0.6 | 16.4* | 2.4
CC(C)C[C@H]1COc2cccc(N3CCCC3)c2S(=O)(=O)N1 | 0.0 | 1.4 | nt | -0.7 | nt | nt
SMILES | SMARCA2 act | MsrA inh | bovine MsrA act | proKLK7 act | SMARCA2 conf | GAL4-VP16 Luc
CCOC(=O)c1c(C)[nH]c(C)c1S(=O)(=O)NCCN1CCN(c2ccccc2F)CC1 | 0.5 | -0.6 | -6.4 | -0.7 | nt | nt
O=C(N/N=C/C1CC2CCC1C2)c1ccc2c(c1)OCO2 (stereo not given) | 8.2* | 1.1 | -2.1 | -0.1 | -0.9 | -0.5
COc1ccc(NC(=O)C2CCCN(c3ncccn3)C2)cc1 (stereo not given) | 8.4* | 0.5 | -0.6 | 1.0 | 6.2 | 5.2*
CCOC(=O)CSc1cccc2cccnc12 | 9.4* | 1.0 | 0.6 | -3.9 | -8.7 | 1.1
O=[N+]([O-])c1ccc(C=NN2CCNC2=S)o1 | -3.6 | 0.3 | 3.4 | 0.9 | nt | nt
COc1ccc(N=c2oc3ccc(OC)cc3cc2-c2nc3ccccc3[nH]2)cc1 | 13.9* | 1.1 | -2.0 | 0.5 | 2.8 | 9.9*
Clc1ccc(/C=N/Nc2nc(Cl)nc3ccccc23)cc1 | 11.9* | -1.0 | -0.8 | -1.1 | 2.8 | 0.9
Cc1ccc(S(=O)(=O)/N=C2/NC(=O)/C(=C\c3ccccc3)S2)cc1 | -0.4 | 3.6 | -5.5 | -0.1 | nt | nt
COc1ccc(Nc2cc(Nc3ccccc3)ncn2)cc1 | 14.0* | 0.9 | -2.6 | -0.6 | 5.6 | 11.3*
CC1(C)CCC(=NNC(N)=S)CC1 | 2.0 | -0.5 | -6.5 | -0.1 | nt | nt
CCCCN(CC)Cc1c(O)ccc2c(-c3ccccc3)cc(=O)oc12 | -4.4 | 2.8 | -1.2 | 7.4 | nt | nt
CC1CCCCN1CCCNC(=O)c1ccc2nc(N3CCCCC3)sc2c1 (stereo not given) | 17.1* | 0.3 | 0.3 | 0.4 | 9.4* | 9.8*
NNC(=O)COc1cccc2cccnc12 | -1.7 | -1.9 | -2.8 | -0.1 | nt | nt
N#Cc1ccc(Cn2ccc3ccc(-c4ccc5ccn(Cc6ccccc6)c5c4)cc32)cc1 | -3.4 | nt | nt | -0.3 | nt | nt
COc1ccc(-c2cc(C(=O)NC(Cc3cc4ccccc4[nH]3)C(=O)O)c(C)o2)cc1OC (stereo not given) | 10.7* | 1.3 | -2.0 | -0.9 | 9.9* | 3.7
COc1ccc(-c2nnc3ccc(SCC(=O)N4CCCC4)nn23)cc1 | -1.8 | -0.2 | -2.4 | -0.1 | nt | nt
C[C@@H]1CCN(C2CC2)S(=O)(=O)c2c(cccc2N2CCC[C@H]2CO)O1 | 1.1 | nt | nt | -0.1 | nt | nt
CC(=O)NS(=O)(=O)c1ccc(N=NN2CCCCC2)cc1 | -1.9 | 2.0 | -1.1 | -0.6 | nt | nt
CC1Oc2ccc(C#N)cc2N(Cc2cccc(F)c2)C1=O (stereo not given) | -3.0 | 0.9 | 0.2 | -0.2 | nt | nt
CC(C)c1ccc(NC(=O)COC(=O)C2CC3C=CC2C3)cc1 (stereo not given) | 8.2* | 0.0 | -5.4 | -0.2 | 2.8 | 2.0
CC(C)Nc1ccc(Nc2ccnc3cc4ccccc4cc23)cc1 | 12.3* | -0.3 | 0.6 | 2.0 | 9.1* | -0.5
CCc1nc2c(OCCOc3ccc(F)cc3)cccn2c1N(C)C(=O)c1ccco1 | -0.8 | 1.6 | -2.5 | 0.2 | nt | nt
CC(=O)COc1ccc2c3c(c(=O)oc2c1C)CCCCC3 | 5.3 | 1.4 | -1.7 | -0.1 | nt | nt
Cc1ccc(OCC(=O)Nc2cccc(C)n2)c(C)c1 | 10.5* | 0.3 | -0.7 | 0.0 | 2.8 | 11.6*
Nc1ccc(C(=O)NN2C(=O)[C@H](Cl)C2c2ccc(Cl)cc2)cc1 (stereo not given in full) | 8.3* | 0.5 | -4.1 | -0.3 | -14.9 | 1.1
NC(=O)c1ccc(N=Cc2ccc([N+](=O)[O-])s2)cc1 | 8.9* | 1.4 | 5.3 | 0.0 | -13.0 | 4.7
Cc1ccc2cccc(N=Cc3c(C)[nH]n(-c4ccccc4)c3=O)c2n1 | 13.6* | 0.9 | -1.8 | -32.8 | -12.7 | 8.1*

High-throughput results (PubChem)
